In PubChem BioAssay (NCI):
About 79,000 compounds went through this panel and 15% of them were active in at least one assay; those are over-represented in the sample as a whole. Rule as the data show it: active = growth inhibition above about 70%; inactive = the rest.

Key:
[1] = NCI Yeast Anticancer Drug Screen. Data for the rad50 strain (AID 155);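 also: 0% = growth of vehicle-only cultures of the same strain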; conditions: S. cerevisiae rad50 strain growth inhibition; at 50.0 µM; active compounds read high
In short: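 Yeast carrying a defined DNA repair defect were exposed to test compounds, and growth was compared with vehicle-treated controls to give percent inhibition.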

[2] = NCI Yeast Anticancer Drug Screen. Data for the mec2-1 strain (AID 157); conditions: S. cerevisiae mec2-1 strain, at 50.0 µM, active compounds read high
In short: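 Growth inhibition is read against vehicle-treated controls after compound exposure of the mec2-1 yeast strain, which is defective in DNA damage repair or cell cycle control.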

[3] = NCI Yeast Anticancer Drug Screen. Data for the sgs1 mgt1 strain (AID 161);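 also: 0% = growth of cultures given vehicle only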; conditions: S. cerevisiae sgs1 mgt1 strain, at 50.0 µM, active compounds read high
In short: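 This yeast growth screen uses a strain with defined DNA-repair lesions; compound-treated growth is compared with vehicle-treated growth.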

[4] = NCI Yeast Anticancer Drug Screen. Data for the cln2 rad14 strain (AID 165);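 also: 0% = growth equal to vehicle treated cultures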; conditions: S. cerevisiae cln2 rad14 strain, at 50.0 µM, active compounds read high
In short: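 Growth inhibition, relative to vehicle-treated controls, is the read-out. The test organism is a yeast strain with defined genetic alterations, cln2 rad14.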

[5] = NCI Yeast Anticancer Drug Screen. Data for the bub3 strain (AID 167); conditions: S. cerevisiae bub3 mutant strain, at 50.0 µM, active compounds read high
In short: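 Compounds were applied to a genetically altered yeast strain carrying a cell-cycle control defect. Growth inhibition was scored against vehicle-treated controls.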

[6] = NCI Yeast Anticancer Drug Screen. Data for the mlh1 rad18 strain (AID 175); conditions: S. cerevisiae mlh1 rad18 strain growth inhibition; at 50.0 µM; active compounds read high
In short: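 Cells of a genetically altered yeast strain, deficient in DNA damage repair, were treated with compound. Their growth was then compared with that of vehicle-treated cultures to give inhibition.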

Measured: growth inhibition

BrCCCCCBr
inactive: [1] 12.4% | [2] 6.3% | [3] 1.5% | [4] -48.5% | [5] -5.45% | [6] 15.6%

N#CC1(CCCI)CCCC1
inactive: [1] 9.3% | [2] 7.05% | [3] 7.95% | [4] -7.45% | [5] -2.3% | [6] 6.1%

N#Cc1nccc2ccccc12
inactive: [1] 12.2% | [2] -13.3% | [3] -13.1% | [4] -29.1% | [5] -1.4% | [6] -13.4%

Cc1ccc(C(C)C)cc1[N+](=O)[O-]
inactive: [1] 9.9% | [2] -3.55% | [3] -17.7% | [4] -41% | [5] -13.6% | [6] -21.3%

CC1(C)COC(c2cc(Br)ccc2Br)=N1
inactive: [1] 4.9% | [2] -16.2% | [3] 7% | [4] 3.45% | [5] -3.3% | [6] 1.35%

N#CC1=C(Nc2ccccc2)CCC1
inactive: [1] 5% | [2] -11.6% | [3] -0.8% | [4] -38.8% | [5] 2.25% | [6] -5.4%

O=C(O)CCC1CCCO1 (stereo unspecified)
inactive: [1] -5.4% | [2] -9.35% | [3] -9.3% | [4] 10.2% | [5] 15.3% | [6] -0.6%

N#CC(c1ccc(Cl)cc1)c1cccc(C(C#N)c2ccc(Cl)cc2)n1 (stereo unspecified)
inactive: [1] 28.9% | [2] 13.6% | [3] 38% | [4] 32.1% | [5] 38.4% | [6] 25.3%

COC(=O)C(CC(=O)Nc1ccc(Cl)c(Cl)c1)C(=O)C(=O)Nc1ccc(Cl)c(Cl)c1 (stereo unspecified)
inactive: [1] -36.2% | [2] -15.6% | [3] -34% | [4] 6.6% | [5] -3.25% | [6] -10.7%

COc1ccc2c(CCNC(C)=O)c(C(C)=O)[nH]c2c1
inactive: [1] -9.65% | [2] -3.25% | [3] 12.4% | [4] 15.5% | [5] -12.3% | [6] 36.1%

CCN(CC)CCN(CC)CC(=O)Nc1ccccc1Cl
inactive: [1] -14.9% | [2] -29.9% | [3] -1.65% | [4] 4.35% | [5] -3.6% | [6] -14.2%

c1ccc(CSc2ncnc3oc(-c4ccccc4)nc23)cc1
inactive: [1] 22.5% | [2] 17.2% | [3] 13.6% | [4] 11.2% | [5] 24% | [6] 16.4%

CC1OC(C)(c2ccc(Cl)cc2)OCC1(C)C (stereo unspecified)
inactive: [1] -2.45% | [2] -1.15% | [3] 2.5% | [4] -26.6% | [5] 17.8% | [6] 16.9%

Clc1ccc(Cl)c(NNc2cc(Cl)ccc2Cl)c1
inactive: [1] -29.1% | [2] -45.5% | [3] -3.9% | [4] -0.9% | [5] -39.5% | [6] -34.5%

NC1=NN(c2ccccc2)C(=O)C1/C(=N\NC(=O)c1cc2ccccc2cc1O)C(=O)Nc1ccc(Cl)c(Cl)c1 (stereo unspecified)
inactive: [1] 28.7% | [2] 10% | [3] -17.2% | [4] 31.6% | [5] 6.95% | [6] 21.1%

CCCCCCCCCCCCCCCCCC(=O)OCC1OC(OC2(OC(=O)CCCCCCCCCCCCCCCCC)OC(COC(=O)CCCCCCCCCCCCCCCCC)C(OC(=O)CCCCCCCCCCCCCCCCC)C2OC(=O)CCCCCCCCCCCCCCCCC)C(OC(=O)CCCCCCCCCCCCCCCCC)C(OC(=O)CCCCCCCCCCCCCCCCC)C1OC(=O)CCCCCCCCCCCCCCCCC (stereo unspecified)
inactive: [1] 17.2% | [2] 6% | [3] 25.4% | [4] -2.75% | [5] 17.9% | [6] 23.8%

CCCSC(=O)Nc1ccc(Cc2ccc(NC(=O)SCCC)cc2)cc1
inactive: [1] 2.05% | [2] -17.3% | [3] 16.6% | [4] 21.8% | [5] 16.4% | [6] 14.5%

Cc1c(Cl)ccc2c1NC(=O)C2(O)CC(=O)c1ccccc1 (stereo unspecified)
inactive: [1] 10.1% | [2] -3.95% | [3] 35.9% | [4] 7.15% | [5] -18.8% | [6] 30.3%

BrC1=CCC23CC=C(Br)[C@H]4CC2(COC3)C[C@@H]1O4 (stereo partly specified)
inactive: [1] 25.2% | [2] -0.55% | [3] 0.6% | [4] -0.05% | [5] -19.4% | [6] -9.75%

O=C(COc1ccc(Cl)cc1Cl)Nc1ccc2ccccc2c1
inactive: [1] 49.4% | [2] 46% | [3] 59.4% | [4] 18.9% | [5] 54.5% | [6] 36.7%

Cc1c(-c2ccc3c(c2)OCO3)sc(N)c1C#N
inactive: [1] 5% | [2] -15.5% | [3] 12.2% | [4] 4.25% | [5] 20.6% | [6] -7.75%

CCCC1=NC(C(F)(F)F)(C(F)(F)F)N=C(N2CCOCC2)O1
inactive: [1] 0.95% | [2] 7.25% | [3] -2.3% | [4] 4.55% | [5] 27.1% | [6] 1.45%

C=CCC1(C)C(=O)CCC1=O
inactive: [1] -18.5% | [2] -5.8% | [3] 0.6% | [4] -12.6% | [5] 1.15% | [6] -4.1%

CN(C)C(=O)Sc1ccc(O)cc1
inactive: [1] 5.05% | [2] -21.6% | [3] -4.65% | [4] -28.3% | [5] 12.9% | [6] -2.8%

CC(C)CC(NC(=O)CNC(=O)/C=C/c1ccco1)C(N)=O (stereo unspecified)
inactive: [1] -16.9% | [2] -29% | [3] -9.2% | [4] -11.2% | [5] -10.1% | [6] -18.5%

CC(C)C(=O)N(C(C)C)C(C)C
inactive: [1] 25.2% | [2] 12.5% | [3] 8.5% | [4] -21.6% | [5] -0.55% | [6] 38%

Nc1cccc(=O)[nH]1
inactive: [1] 6.3% | [2] -10.2% | [3] -0.05% | [4] 3.7% | [5] 9.45% | [6] -3.85%

COc1cc(C2C(C(=O)O)=C(COC(C)=O)Oc3cc4c(cc32)OCO4)cc(OC)c1OC (stereo unspecified)
inactive: [1] -9.9% | [2] -15.4% | [3] -25.4% | [4] -19.2% | [5] -4.1% | [6] -8.6%

Cc1ccc2ccccc2c1CC(=O)NN
inactive: [1] 6.6% | [2] -26.8% | [3] -0.6% | [4] -25.2% | [5] 6.9% | [6] -8.95%

COc1cccc2c1C(c1ccc3ccccc3c1)OC2=O (stereo unspecified)
inactive: [1] -22.2% | [2] -11.4% | [3] -27.6% | [4] 12.8% | [5] -25.4% | [6] -15.5%

O=C(NC(=S)Nc1ccc([N+](=O)[O-])cc1Cl)c1ccccc1F
inactive: [1] 14.2% | [2] 6.1% | [3] 20.1% | [4] 21.9% | [5] 24.1% | [6] 20.1%

CN(C)C(=O)C1C2CC3OC(=O)C1C3C2 (stereo unspecified)
inactive: [1] 15.8% | [2] -5.4% | [3] 6.2% | [4] -41.3% | [5] -1.65% | [6] -0.6%

CC1CCCc2c1c1ccc3c(O)cccc3c1oc2=O (stereo unspecified)
inactive: [1] -10% | [2] -4.15% | [3] -15.4% | [4] 16.9% | [5] -5.95% | [6] -18.9%

O=C(O)c1cc2c(c3c1CCCC3)CCC1CCCC21 (stereo unspecified)
inactive: [1] 13.2% | [2] 26.4% | [3] 33.4% | [4] -6.25% | [5] 20.8% | [6] 27.9%

O=P(CCCCBr)(NCc1ccccc1)c1ccccc1 (stereo unspecified)
inactive: [1] 5.25% | [2] 7.85% | [3] 15.9% | [4] -19.9% | [5] 14.8% | [6] 13.2%

O=C(Nc1ccc(Cl)cc1)Nc1nnc2nc(CC(=O)c3cccc([N+](=O)[O-])c3Cl)c(=O)[nH]n12
inactive: [1] -9.45% | [2] 11.4% | [3] 2.95% | [4] -0.4% | [5] 5.6% | [6] 9.55%

O=C(N/N=C/c1ccc(Br)cc1)N/N=C/c1ccc(Br)cc1
inactive: [1] -13.5% | [2] -15.7% | [3] -6.45% | [4] 11.4% | [5] -5.05% | [6] -12.8%

CN(C)CCNc1nnc(NCCN(C)C)c2cc3ccccc3cc12
inactive: [1] -0.7% | [2] 27.3% | [3] -2.45% | [4] 10.5% | [5] -1.4% | [6] 7.45%

C[n+]1ccc2c(Br)cccc2c1
inactive: [1] -1.8% | [2] -14.9% | [3] -6.45% | [4] -12.7% | [5] -1% | [6] 13.5%

O=C(CCc1nnc2s/c(=C\c3ccccc3)c(=O)n12)Nc1cc(Cl)ccc1Cl
inactive: [1] -30.9% | [2] -1.6% | [3] -18.4% | [4] 16.4% | [5] 4.95% | [6] -1.45%

C/C(O)=C(\C=NC(=S)c1ccncc1)C(=O)Nc1ccccc1C
inactive: [1] -26.4% | [2] -37.6% | [3] -4.8% | [4] 13.3% | [5] -4.5% | [6] -26.9%
